# The sample as a whole holds a higher share of the strongest signals than the screen did.
# B1: Loc1 (Escherichia coli) (protein)
# chain: APCALTNVGEQRGTYILKPLSMKGNLTAEKIENTGNIIECTDLQETTNAIKVHFLTQNALKFKVGSRHYIINFPFEYDGKKIELPGKSSYNLEEMLSAINFTIPYSIASVSDSSNTADIFPGTPFPLLFEIEVSSCTGNNTNCNSVRFNYNLNTILQVNLMTHHHHHH
# Experiments:
# Assay in all cases: glycan array binding signal (z-score within array); higher = stronger binding
# Settings in all cases: glycan notation: IUPAC condensed, linker removed
# Fuc(a1-2)Gal = target: Fuc(a1-2)Gal
# Procedure, shortened: (§1)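 Glycan array binding is given as a within-array Z-score, which can be read as non-binding when negative. The arrays, 3228 of them, came from the Consortium for Functional Glycomics database and were retained only where the protein sequence was available. Z-scores were averaged across arrays of the same protein sequence at different concentrations or buffers and across linkers.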
# [1] = target: Fuc(a1-2)Gal(b1-3)GlcNAc(b1-2)Man(a1-3)[Fuc(a1-2)Gal(b1-3)GlcNAc(b1-2)Man(a1-6)]Man(b1-4)GlcNAc(b1-4)GlcNAc
# Procedure, shortened: as §1
# [2] = target: Fuc(a1-2)Gal(b1-3)GlcNAc(b1-3)[Neu5Ac(a2-6)Gal(b1-4)GlcNAc(b1-6)]Gal(b1-4)Glc
# Procedure, shortened: as §1
# Fuc(a1-2)Gal(b1-4)Glc = target: Fuc(a1-2)Gal(b1-4)Glc
# Procedure, shortened: as §1
# [3] = target: Fuc(a1-2)Gal(b1-4)GlcNAc(b1-2)Man
# Procedure, shortened: as §1
# [4] = target: Fuc(a1-2)[Gal(a1-3)]Gal(b1-4)GlcNAc
# Procedure, shortened: as §1
# [5] = target: Fuc(a1-2)[Gal(a1-3)]Gal(b1-4)GlcNAc(b1-2)Man(a1-3)[Fuc(a1-2)[Gal(a1-3)]Gal(b1-4)GlcNAc(b1-2)Man(a1-6)]Man(b1-4)GlcNAc(b1-4)GlcNAc
# Procedure, shortened: as §1
# [6] = target: Fuc(a1-2)[Gal(a1-3)]Gal(b1-4)[Fuc(a1-3)]GlcNAc
# Procedure, shortened: as §1
# [7] = target: Fuc(a1-2)[GalNAc(a1-3)]Gal(b1-3)GlcNAc(b1-6)GalNAc
# Procedure, shortened: as §1
# [8] = target: Fuc(a1-3)[Gal(b1-4)]GlcNAc(b1-6)GalNAc
# Procedure, shortened: as §1
# [9] = target: Gal(a1-3)Gal(b1-3)[Fuc(a1-4)]GlcNAc(b1-2)Man(a1-3)[Gal(a1-3)Gal(b1-3)[Fuc(a1-4)]GlcNAc(b1-2)Man(a1-6)]Man(b1-4)GlcNAc(b1-4)GlcNAc
# Procedure, shortened: as §1
# [10] = target: Gal(a1-3)Gal(b1-4)GlcNAc(b1-2)Man
# Procedure, shortened: as §1
# Gal(a1-3)GalNAc = target: Gal(a1-3)GalNAc
# Procedure, shortened: as §1
# Gal(b1-2)Gal = target: Gal(b1-2)Gal
# Procedure, shortened: as §1
# [11] = target: Gal(b1-3)GlcNAc(b1-6)Gal(b1-4)GlcNAc
# Procedure, shortened: as §1
# [12] = target: Gal(b1-4)GlcNAc(b1-2)Man(a1-3)[Man(a1-6)]Man(b1-4)GlcNAc(b1-4)GlcNAc
# Procedure, shortened: as §1
# [13] = target: Gal(b1-4)GlcNAc(b1-3)Gal(b1-3)GalNAc
# Procedure, shortened: as §1
# [14] = target: Gal(b1-4)GlcNAc(b1-3)Gal(b1-4)GlcNAc(b1-2)[Gal(b1-4)GlcNAc(b1-3)Gal(b1-4)GlcNAc(b1-6)]Man(a1-6)[Gal(b1-4)GlcNAc(b1-3)Gal(b1-4)GlcNAc(b1-2)Man(a1-3)]Man(b1-4)GlcNAc(b1-4)[Fuc(a1-6)]GlcNAc
# Procedure, shortened: as §1
# [15] = target: Gal(b1-4)GlcNAc(b1-3)Gal(b1-4)GlcNAc(b1-3)Gal(b1-4)GlcNAc(b1-3)Gal(b1-4)GlcNAc(b1-2)Man(a1-3)[Gal(b1-4)GlcNAc(b1-3)Gal(b1-4)GlcNAc(b1-3)Gal(b1-4)GlcNAc(b1-3)Gal(b1-4)GlcNAc(b1-2)Man(a1-6)]Man(b1-4)GlcNAc(b1-4)[Fuc(a1-6)]GlcNAc
# Procedure, shortened: as §1
# [16] = target: Gal(b1-4)GlcNAc(b1-3)Gal(b1-4)GlcNAc(b1-3)Gal(b1-4)GlcNAc(b1-3)Gal(b1-4)GlcNAc(b1-3)Gal(b1-4)GlcNAc(b1-2)Man(a1-3)[Gal(b1-4)GlcNAc(b1-3)Gal(b1-4)GlcNAc(b1-3)Gal(b1-4)GlcNAc(b1-3)Gal(b1-4)GlcNAc(b1-3)Gal(b1-4)GlcNAc(b1-2)Man(a1-6)]Man(b1-4)GlcNAc(b1-4)[Fuc(a1-6)]GlcNAc
# Procedure, shortened: as §1
# [17] = target: Gal(b1-4)GlcNAc(b1-3)[GlcNAc(b1-6)]Gal(b1-4)GlcNAc
# Procedure, shortened: as §1
# Gal6S(b1-4)Glc6S = target: Gal6S(b1-4)Glc6S
# Procedure, shortened: as §1
# [18] = target: GalNAc(b1-4)GlcNAc(b1-3)GalNAc(b1-4)GlcNAc
# Procedure, shortened: as §1
# [19] = target: GlcNAc(a1-3)Gal(b1-4)GlcNAc
# Procedure, shortened: as §1
# [20] = target: GlcNAc(a1-6)Gal(b1-4)GlcNAc
# Procedure, shortened: as §1
# [21] = target: GlcNAc(b1-2)[GlcNAc(b1-6)]Man(a1-6)[GlcNAc(b1-2)Man(a1-3)]Man(b1-4)GlcNAc(b1-4)GlcNAc
# Procedure, shortened: as §1
# [22] = target: GlcNAc(b1-3)Gal(b1-4)GlcNAc(b1-2)Man(a1-3)[GlcNAc(b1-3)Gal(b1-4)GlcNAc(b1-2)Man(a1-6)]Man(b1-4)GlcNAc(b1-4)[Fuc(a1-6)]GlcNAc
# Procedure, shortened: as §1
# GlcNAc(b1-3)GalNAc = target: GlcNAc(b1-3)GalNAc
# Procedure, shortened: as §1
# [23] = target: Kdn(a2-3)Gal(b1-4)[Fuc(a1-3)]GlcNAc
# Procedure, shortened: as §1
# [24] = target: Neu5Ac(a2-3)Gal(b1-3)GlcNAc
# Procedure, shortened: as §1
# [25] = target: Neu5Ac(a2-3)Gal(b1-3)GlcNAc(b1-2)Man
# Procedure, shortened: as §1
# [26] = target: Neu5Ac(a2-3)Gal(b1-4)GlcNAc(b1-2)[Neu5Ac(a2-3)Gal(b1-4)GlcNAc(b1-6)]Man(a1-6)[Neu5Ac(a2-3)Gal(b1-4)GlcNAc(b1-2)Man(a1-3)][GlcNAc(b1-4)]Man(b1-4)GlcNAc(b1-4)GlcNAc
# Procedure, shortened: as §1
# [27] = target: Neu5Ac(a2-3)Gal(b1-4)GlcNAc(b1-3)Gal(b1-4)GlcNAc(b1-3)Gal(b1-4)GlcNAc(b1-2)Man(a1-3)[Neu5Ac(a2-3)Gal(b1-4)GlcNAc(b1-3)Gal(b1-4)GlcNAc(b1-3)Gal(b1-4)GlcNAc(b1-2)Man(a1-6)]GalNAc
# Procedure, shortened: as §1
# [28] = target: Neu5Ac(a2-3)Gal(b1-4)[Fuc(a1-3)]GlcNAc6S
# Procedure, shortened: as §1
# [29] = target: Neu5Ac(a2-6)Gal(b1-4)GlcNAc(b1-2)Man(a1-3)[Neu5Ac(a2-3)Gal(b1-4)GlcNAc(b1-2)Man(a1-6)]Man(b1-4)GlcNAc(b1-4)GlcNAc
# Procedure, shortened: as §1
# Neu5Ac(a2-8)Neu5Ac = target: Neu5Ac(a2-8)Neu5Ac
# Procedure, shortened: as §1
# [30] = target: Neu5Ac(a2-8)Neu5Ac(a2-3)Gal(b1-4)Glc
# Procedure, shortened: as §1
# Neu5Ac(b2-6)GalNAc = target: Neu5Ac(b2-6)GalNAc
# Procedure, shortened: as §1
# Neu5Gc(a2-6)GalNAc = target: Neu5Gc(a2-6)GalNAc
# Procedure, shortened: as §1
binder,measurement,setting,value
B1,glycan array binding signal (z-score),Fuc(a1-2)Gal,0.363
same,glycan array binding signal (z-score),[1],-1.09
same,glycan array binding signal (z-score),[2],-0.102
same,glycan array binding signal (z-score),Fuc(a1-2)Gal(b1-4)Glc,-0.622
same,glycan array binding signal (z-score),[3],-0.607
same,glycan array binding signal (z-score),[4],2
same,glycan array binding signal (z-score),[5],1.97
same,glycan array binding signal (z-score),[6],-0.548
same,glycan array binding signal (z-score),[7],-0.51
same,glycan array binding signal (z-score),[8],3.45
same,glycan array binding signal (z-score),[9],-0.81
same,glycan array binding signal (z-score),[10],0.198
same,glycan array binding signal (z-score),Gal(a1-3)GalNAc,7.25
same,glycan array binding signal (z-score),Gal(b1-2)Gal,1.18
same,glycan array binding signal (z-score),[11],0.216
same,glycan array binding signal (z-score),[12],-0.747
same,glycan array binding signal (z-score),[13],0.355
same,glycan array binding signal (z-score),[14],2.29
same,glycan array binding signal (z-score),[15],2.43
same,glycan array binding signal (z-score),[16],1.98
same,glycan array binding signal (z-score),[17],-0.48
same,glycan array binding signal (z-score),Gal6S(b1-4)Glc6S,0.298
same,glycan array binding signal (z-score),[18],0.68
same,glycan array binding signal (z-score),[19],-0.527
same,glycan array binding signal (z-score),[20],2.41
same,glycan array binding signal (z-score),[21],3.01
same,glycan array binding signal (z-score),[22],0.259
same,glycan array binding signal (z-score),GlcNAc(b1-3)GalNAc,-0.454
same,glycan array binding signal (z-score),[23],-0.405
same,glycan array binding signal (z-score),[24],-0.838
same,glycan array binding signal (z-score),[25],-0.478
same,glycan array binding signal (z-score),[26],-0.322
same,glycan array binding signal (z-score),[27],2.75
same,glycan array binding signal (z-score),[28],0.57
same,glycan array binding signal (z-score),[29],0.21
same,glycan array binding signal (z-score),Neu5Ac(a2-8)Neu5Ac,0.04
same,glycan array binding signal (z-score),[30],8.5
same,glycan array binding signal (z-score),Neu5Ac(b2-6)GalNAc,-0.643
same,glycan array binding signal (z-score),Neu5Gc(a2-6)GalNAc,0.381

# Reference: the supplement of paper PMC8728848
